# ChEMBL document CHEMBL1201862, “PubChem BioAssay data set” (2004)
# Out of some 400,000 compounds screened, about 2,100 (0.53%) were called active. Roughly 14% stayed inconclusive and do not appear here. The sample holds actives, similar compounds and a random draw of the others, so the mix is not that of the screen. How the calls were made is not given here.
# Target: Ataxin-2 (Homo sapiens) (UniProt Q99700)
# Assay: qHTS for Inhibitors of ATXN expression.
# Assay type: functional
# Ataxin-2 (Homo sapiens), sequence (Q99700 whole entry): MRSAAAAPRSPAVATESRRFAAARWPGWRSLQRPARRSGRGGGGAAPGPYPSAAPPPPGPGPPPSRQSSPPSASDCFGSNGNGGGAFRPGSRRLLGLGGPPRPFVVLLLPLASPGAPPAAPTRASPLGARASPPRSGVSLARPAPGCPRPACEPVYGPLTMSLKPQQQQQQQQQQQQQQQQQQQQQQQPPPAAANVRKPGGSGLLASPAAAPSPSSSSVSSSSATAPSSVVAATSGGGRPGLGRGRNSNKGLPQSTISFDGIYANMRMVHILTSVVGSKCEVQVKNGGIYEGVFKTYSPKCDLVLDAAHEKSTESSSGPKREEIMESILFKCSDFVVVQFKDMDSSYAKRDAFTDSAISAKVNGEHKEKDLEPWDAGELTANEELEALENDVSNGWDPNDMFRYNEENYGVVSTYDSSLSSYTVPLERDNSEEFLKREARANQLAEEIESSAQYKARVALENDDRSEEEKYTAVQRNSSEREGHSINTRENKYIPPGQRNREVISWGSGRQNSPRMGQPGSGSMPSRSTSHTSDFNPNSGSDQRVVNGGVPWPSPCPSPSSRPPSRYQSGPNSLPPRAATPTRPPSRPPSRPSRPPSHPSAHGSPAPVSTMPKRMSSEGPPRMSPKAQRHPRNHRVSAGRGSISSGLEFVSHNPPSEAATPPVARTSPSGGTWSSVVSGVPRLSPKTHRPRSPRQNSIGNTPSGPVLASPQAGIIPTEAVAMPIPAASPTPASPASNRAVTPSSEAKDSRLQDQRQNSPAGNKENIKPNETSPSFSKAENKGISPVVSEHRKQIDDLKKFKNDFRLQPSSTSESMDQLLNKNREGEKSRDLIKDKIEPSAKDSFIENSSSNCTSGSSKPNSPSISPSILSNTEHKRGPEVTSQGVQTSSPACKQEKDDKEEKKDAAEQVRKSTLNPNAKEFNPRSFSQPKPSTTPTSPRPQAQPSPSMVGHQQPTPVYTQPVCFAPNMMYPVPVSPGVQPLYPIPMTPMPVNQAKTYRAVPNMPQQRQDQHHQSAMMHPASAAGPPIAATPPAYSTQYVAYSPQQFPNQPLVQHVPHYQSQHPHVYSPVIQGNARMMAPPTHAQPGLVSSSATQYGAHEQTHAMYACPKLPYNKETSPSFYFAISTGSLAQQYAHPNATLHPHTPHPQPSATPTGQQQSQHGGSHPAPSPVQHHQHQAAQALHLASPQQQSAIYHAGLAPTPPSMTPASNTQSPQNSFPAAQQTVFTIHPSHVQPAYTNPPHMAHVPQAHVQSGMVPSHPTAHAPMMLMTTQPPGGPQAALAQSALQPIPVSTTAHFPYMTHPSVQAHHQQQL
row,SMILES,Potency
1,COc1ccc(N2CCN(C(=O)c3ccc(Cn4c(=S)[nH]c5ccc(N6CCOCC6)cc5c4=O)cc3)CC2)cc1,inactive
2,O=C(C1CCCO1)N(c1ccc(F)cc1)C1C=CS(=O)(=O)C1 (stereo not drawn),inactive
3,Cc1ccnc(NC(=O)c2cc3c(=O)oc4ccc(C)cc4c3s2)c1,20 µM (active)
4,CCN(CC)C(=O)c1sc2nc(-c3cccs3)cc(-c3ccc(Cl)cc3)c2c1N,inactive
5,COc1cc(OC)c(OC)cc1/C=C1\Oc2cc(OCC(=O)N3Cc4ccccc4C[C@H]3C(=O)O)ccc2C1=O,inactive
6,CCc1cnc(Nc2nc(C(N)Cc3ccc(Cl)cc3)cs2)nc1 (stereo not drawn),35.5 µM (active)
7,COc1ccc(CNC(=O)C(=O)NCC2OCCN2S(=O)(=O)c2cccs2)cc1 (stereo not drawn),inactive
8,FC(F)(F)c1cc(-c2cccs2)nc2ncnn12,inactive
9,COc1cccc2sc3cc(NCCCN4CCOCC4)ccc3c(=O)c12,inactive
10,COc1ccc(/C=N/NC(=O)c2cc[nH]n2)cc1Cn1nc(C)c([N+](=O)[O-])c1C,inactive
11,CC(C)(C)c1ccc(C2Sc3ccccc3NC3=C2C(=O)c2ccccc23)cc1 (stereo not drawn),39.8 µM (active)
12,Cc1cccc2nc(CSc3nc4nncc-4c(O)n3-c3cccc(Cl)c3)cc(=O)n12,35.5 µM (active)
13,COc1ccc(-n2c(=O)/c(=C\c3cccs3)s/c2=C(/C#N)C(=O)N2CCN(C)CC2)cc1,inactive
14,COc1ccc(-c2cc(C(F)(F)F)n3ncc(C(=O)N4CCCCC4c4cccnc4)c3n2)cc1 (stereo not drawn),inactive
15,CCN(CC(=O)NCc1cccs1)C(=O)c1ccccc1F,inactive
16,O=C(CSc1nc(-c2ccc(F)cc2)[nH]c1-c1ccc(F)cc1)Nc1ccc2c(c1)OCCO2,39.8 µM (active)
17,Cc1cccn2c(=O)c3cc(C(=O)NCC4CCCO4)c(=N)n(C4CCCC4)c3nc12 (stereo not drawn),inactive
18,Cc1ccc(Nc2nc(-c3sc(C)nc3C)cs2)cc1,inactive
19,Cc1ccsc1C(=O)OCC(=O)Nc1cccc(F)c1,inactive
20,CCOc1ccc2nc(NCCNS(=O)(=O)c3ccccc3)c(C#N)cc2c1,inactive
21,CCOc1ccc(NC(=O)C2CCCN(c3nn4c(=O)cc(C)nc4s3)C2)cc1 (stereo not drawn),inactive
22,COC(=O)c1ccccc1SCC(=O)Nc1ccc(N2CCOCC2)cc1,inactive
23,CCS(=O)(=O)N1CCC(NC(=O)C(Cc2ccc(OC)c(OC)c2)NC(C)=O)CC1 (stereo not drawn),inactive

row,SMILES,Potency
1,O=C(c1cc(-c2ccc(F)cc2)nc2ccccc12)N1CCN(C2CCS(=O)(=O)C2)CC1 (stereo not drawn),inactive
2,CCOC(=O)CC(NC(=O)CCc1c(C)nc2c(-c3ccccc3)c(C)nn2c1C)c1ccc(OC(C)C)cc1 (stereo not drawn),39.8 µM (active)
3,COC(=O)c1ccc2oc(=O)c(S(=O)(=O)c3ccc(C)cc3)cc2c1,inactive
4,c1ccc(-c2cnn3c(-c4ccccc4)c(-c4ccccc4)nc3n2)cc1,inactive
5,O=S(=O)(c1ccc(N2CCC(c3ccc(Cl)cc3)=N2)cc1)N(CCO)CCO,inactive
6,CCCCCCc1cc2cc(-c3nnc(-c4ccccc4)o3)c(=O)oc2cc1O,inactive
7,Brc1ccc(OCc2nnnn2-c2ccccc2)cc1,inactive
8,COc1ccc(/C=C2\CCC/C(=C\C=N\N(C)C)C2=O)cc1,11.2 µM (active)
9,CCCCCn1cc[n+](-c2nc3ccccc3nc2[N-]S(=O)(=O)c2ccccc2)c1,inactive
10,CCN(CC)CCNS(=O)(=O)c1ccc2c3c(cccc13)C(=O)N2,inactive
11,O=C(CC[C@H]1O[C@@H](n2ccc(=O)[nH]c2=O)[C@H](O)[C@@H]1O)N[C@H](Cc1ccccc1)C(=O)NCCCN1CCCC1=O,inactive
12,N#Cc1c(NC(=O)/C=C/C(=O)O)sc2c1CCN(Cc1ccccc1)C2,inactive
13,COc1c(C)cc(Br)cc1C(=O)Nc1ccccc1N1CCN(C(=O)c2ccccc2)CC1,inactive
14,CC1(C(=O)Nc2cccc3cccnc23)CCN1Cc1ccc(-c2ccccc2)o1 (stereo not drawn),6.31 µM (active)
15,CC(OC(=O)c1ccccc1O)C(=O)Nc1ccc(Cl)cn1 (stereo not drawn),inactive
16,CCc1cc2c(CN3CCN(C)CC3)cc(=O)oc2cc1O,inactive
17,CCOC(=O)c1ccc(NC(=O)N2C3CCCC2CC(NC(C)=O)C3)cc1 (stereo not drawn),inactive
18,CCCCCCNC(=O)OC12CN(C(=O)OC(C)C)N(C(=O)OC(C)C)CC1(O)CN(S(=O)(=O)c1ccc(C)cc1)C2 (stereo not drawn),25.1 µM (active)
19,CC(=O)c1sc(-c2ccccc2)cc1NS(=O)(=O)c1ccccc1,inactive
20,COc1ccc(-c2nc3c(-c4ccccc4)cnn3cc2C)cc1F,inactive
21,O=C1NC(Cc2ccc(O)cc2)c2nc3cc(F)c(F)cc3c(=O)n2-c2cc3ccccc3cc21 (stereo not drawn),35.5 µM (active)
22,O=C(CCl)Nc1ccc2c(c1)OCO2,22.4 µM (active)
23,O=C(CCc1ccccc1)NC(NC(=S)Nc1ccc(Cl)cc1)C(Cl)(Cl)Cl (stereo not drawn),39.8 µM (active)

row,SMILES,Potency
1,O=C(CN1CCN(c2ccccc2)CC1)Nc1scc2c1c(=O)oc1ccccc12,inactive
2,C[C@@H]1CN([C@H](C)CO)S(=O)(=O)c2ccc(C#C[C@@H](C)O)cc2O[C@@H]1CN(C)Cc1ccc(-c2ccccc2)cc1,20 µM (active)
3,COc1ccc(-c2cc3ccc(O)c(CN4CCCC(C)C4)c3oc2=O)cc1OC (stereo not drawn),inactive
4,CN(C)c1ccc(/C=c2\c3cc([N+](=O)[O-])ccc3n3c2cc(-c2ccccc2)[n+]3C)cc1,31.6 µM (active)
5,CC1CCN(S(=O)(=O)c2ccc3c4c2CC(=O)N4CC(C)S3)CC1 (stereo not drawn),31.6 µM (active)
6,C#Cc1ccc(CN2CCC(Oc3cc(C(=O)NC4CC4)ccc3OC)CC2)cc1,inactive
7,COc1ccc(C2c3c(ncn(CCN4CCOCC4)c3=N)Oc3ccc4ccccc4c32)cc1OC (stereo not drawn),14.1 µM (active)
8,O=C(/C=C/c1cccnc1)c1cccc(O)c1,26.7 µM (active)
9,COc1ccc([N+](=O)[O-])c(OC)c1C(=O)NC(=O)Nc1c(F)cc(F)cc1F,inactive
10,Cc1c(Br)c(=O)oc2c(Br)c(O)ccc12,inactive
11,COc1ccc(-c2nc3ccc(NS(=O)(=O)c4ccc(C)cc4)cc3o2)cc1,39.8 µM (active)
12,COc1ccc(Br)cc1C(C[N+](=O)[O-])c1c(N)n(C)c(=O)n(C)c1=O (stereo not drawn),17.8 µM (active)
13,Cc1cc(C)cc(NC(=O)c2sc3nc(C)cc(C)c3c2N)c1,inactive
14,CN(C)CCCN1C(=O)c2cccc3c(Br)ccc(c23)C1=O,inactive
15,CCN1CN=C(S)N(c2ccccc2C)C1,inactive
16,CC(C)(C)c1ccc(/N=C2\SCC(=O)N2Cc2cccs2)cc1,inactive
17,COC(=O)CN1C(=O)N/C(=C/c2cc(Cl)c(OC)c(OC)c2)C1=O,inactive
18,CC(Sc1nc2ccccc2s1)C(=O)N(C)Cc1ccccc1 (stereo not drawn),inactive
19,Cc1ccc(C2CC(=O)Nc3cc4c(cc32)OCCO4)cc1 (stereo not drawn),inactive
20,Nc1cccc2c1C(=O)N(C(=O)c1cccc(S(=O)(=O)N3CCCCCC3)c1)C2=O,inactive
21,CC(C)c1ccc(C2=CC(c3cccc(Cl)c3)n3ncnc3N2)cc1 (stereo not drawn),inactive
22,CCOC(=O)C[n+]1ccc2c([nH]c3ccccc32)c1C,inactive
